Pf growth 96h – inhibits malaria parasite growth, 96 h. P. falciparum luciferase reporter growth, 96 h. Potency, µM (doses to about 28.7 µM), without a hit: at the highest dose activity change, negative = inhibition, most hits filed as inhibitors. 6.9% of 320,000 active. AID 504834; further: potency means the concentration at half of the fitted maximal effect; on the % scale 0 is the no-effect control and ±100 the full control effect
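Compounds incubated with erythrocytes infected by luciferase-expressing P. falciparum (2% hematocrit, 0.05% parasitemia final) for 96 hours, 37 C in 5% CO2. Growth inhibition scored as decreased luciferase luminescence.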
Pf growth 48h – P. falciparum growth inhibition at 48 hours (one generation); P. falciparum luciferase growth in erythrocytes, 48 h; Potency, µM (series often up to 28.7 µM), for inactives: top-dose activity change, negative = inhibition, actives largely listed as inhibitors; 5.9% of 310,000 active; further: potency means the concentration at half of the fitted maximal effect; on the % scale 0 is the no-effect control and ±100 the full control effect
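Growth was read as firefly luciferase luminescence after a 48 h, 37 C, 5% CO2 exposure of compounds to reporter-bearing P. falciparum cultures (0.1% parasitemia, 2% hematocrit final) in Albumax-supplemented RPMI 1640.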
HCMV antiviral – inhibitors of human cytomegalovirus. activity change, negative = inhibition, % at 57.5 µM. 4.5% of 410,000 active. AID 1259415. HFF cells, HCMV-luciferase reporter, 72 h; hits give low values; in the data active means activity change below about -60%; inconclusive means no clear call, values can overlap the other calls; inactive means above about -39%; further: on the % scale 0 is the no-effect control and ±100 the full control effect
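HFF cells seeded 16 h at 37C, treated with compounds, infected with luciferase-reporter HCMV at MOI 1 PFU/cell; luciferase read at 72 h post infection, normalized to buffer-only and Salinomycin controls.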
SARS PLP yeast – blocks SARS-CoV papain-like protease in a yeast assay. 0.19% of 330,000 active. Potency, µM (series often up to 32.9 µM), without a hit: top-dose activity, positive = growth rescue, most hits filed as activators. S. cerevisiae expressing SARS-CoV PLpro, growth rescue; calls by dose curve; further: potency means the concentration at half of the fitted maximal effect; 0% is about no effect; nearly all actives have a fitted effect of over 55% in size
Sm TGR block – inhibitors of Schistosoma mansoni thioredoxin glutathione reductase. purified TGR, DTNB reduction, TNB absorbance 405 nm. Potency, µM (highest dose often 114 µM), for inactives: at the highest dose activity change, negative = inhibition, usual class: inhibitors. 3% of 360,000 active; further: potency means the concentration at half of the fitted maximal effect; on the % scale 0 is the no-effect control and ±100 the full control effect; nearly all actives have a fitted effect of over 60% in size
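Kinetic colorimetric format: TGR-catalysed, NADPH-driven DTNB reduction monitored via TNB absorbance. Enzyme dispensed at 20 nM; compound exposure 15 min at room temperature before reaction start.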
HCV inhibitor – blocks hepatitis C virus; 3.4% of 340,000 active; Potency, µM (highest dose often 41.8 µM), without a hit: top-dose activity change, negative = inhibition, usual class: inhibitors; Huh7.5.1 HCVcc-Cre infection, luciferase reporter, 44 h; further: potency means the concentration at half of the fitted maximal effect; on the % scale 0 is the no-effect control and ±100 the full control effect
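After 44 h co-culture of compound, cells and HCVcc-Cre (~0.5 moi), substrate is added for 15 min at room temperature and luciferase measured over 15 sec. Cells were seeded at 1,000/well and pre-cultured 4 h.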
Active calls of the source: *; ? = inconclusive; . = no result given. Shown are actives, neighbours in structure and some others; about 15% of the full set was active somewhere. Unless noted, the call rests on the fitted dose curve; in most records, active means well fitted curve in the direction sought with a large enough effect; inconclusive means small, poorly fitted or top-dose-only effect, or another doubt; inactive means no such curve, though single readings can be large; an effect the other way counts as inactive or inconclusive.

SMILES	Pf growth 96h	Pf growth 48h	HCMV antiviral	SARS PLP yeast	Sm TGR block	HCV inhibitor
CCOc1ccc(CCNC(=O)c2cc3c(-c4cccc(OC)c4)nn(C)c3s2)cc1OCC	.	.	-62.8*	.	2.6%	.
Cc1ccc2[nH]c3c(N4CCN(Cc5ccc6c(c5)OCO6)CC4)ncnc3c2c1	.	?	?	2.8%	1.9%	.
O=S(=O)(c1ccc(Oc2ccc(Br)cc2F)nc1)N1CCCCC1	?	13.8%	-0.8	5.3%	-8.5%	25.1µM*
Cc1ccc(S(=O)(=O)N2CCc3ccccc3CC2)cc1	.	.	-78.0*	.	.	?
Cc1ccnc(NS(=O)(=O)c2ccc(NC(=O)Cc3ccccc3)cc2)n1	0.0%	-19.7%	-2.2	-16.2%	5.5%	39.4%
CCC(C)Sc1cc(C)c(C#N)c2nc3ccccc3n12 (stereo not given)	2.94µM*	8.28µM*	?	-20.2%	-13.7%	?
Cc1ccc(/C(O)=C2/C(=O)C(=O)N(c3ccccn3)C2c2cccc([N+](=O)[O-])c2)cc1 (stereo not given)	0.0%	23.8%	-3.5	-1.5%	-13.5%	9.9%
COCCN(C(=O)c1csnn1)C(C(=O)NC1CCCCC1)c1ccccc1 (stereo not given)	15.6%	18.8%	42.0	1.4%	-5.9%	15.0%
CCc1ccccc1NC(=O)Cn1nc(N2CCN(c3ccccc3OC)CC2)ccc1=O	.	.	-0.8	.	6.7%	.
CCCNC(=O)COC(=O)/C=C/c1ccco1	58.0%	17.7%	-2.8	-25.4%	44.7µM*	-9.5%
COc1cc(OC)cc(C(=O)NNC(=O)C2CSC3(C)CCC(=O)N23)c1 (stereo not given)	-22.6%	4.2%	-17.7	0.8%	-0.7%	-2.2%
COc1cccc(N2CC(NC(=O)c3cccc(OC)c3OC)CC2=O)c1 (stereo not given)	.	.	56.0	.	3.6%	.
O=C(Nc1ccc([N+](=O)[O-])cc1Br)c1cc2ccccc2nc1Cl	0.329µM*	0.185µM*	?	0.4%	-4.7%	-8.4%
CC(=O)c1ccc(N2CCN(c3ccc(S(=O)(=O)NCCCN(C)C)cc3[N+](=O)[O-])CC2)cc1	13.1µM*	?	0.0	0.4%	-10.6%	11.2µM*
Cc1ccc(S(=O)(=O)N/N=C\c2ccc([N+](=O)[O-])o2)cc1	5.4%	3.6%	?	-28.8%	20µM*	12.6µM*
CCCn1c(SCC(=O)N(CC)c2c(N)n(Cc3ccccc3)c(=O)[nH]c2=O)nnc1-c1ccncc1	.	.	-18.7	.	.	11.3%
O=C(O)[C@@H]1[C@H]2C[C@H]3c4[nH]c5ccccc5c4CCN3C[C@@H]2CC[C@@H]1O	7.38µM*	?	7.1	.	-34.3%	24.0%
C=CCN1C(=O)C(CC(=O)NCC)SC1=Nc1ccccc1OC (stereo not given)	-15.9%	5.7%	1.3	-6.2%	-2.8%	6.6%
COc1ccc(CCC(C)NCc2ccccc2OC)cc1 (stereo not given)	?	?	12.4	-3.1%	?	0.1%
CC(C)C[C@@]12C(=O)N(c3cccc(F)c3)C(=O)N1[C@H](c1ccc(Cl)cc1)[C@@H]1C(=O)N(C3CCCCC3)C(=O)[C@@H]12	4.65µM*	2.94µM*	1.6	4.1%	0.0%	2.0%
COc1ccccc1C(c1nnnn1C(C)(C)C)N1CCCCCC1 (stereo not given)	.	8.28µM*	3.9	-0.8%	?	1.2%
O=C(NCCc1ccc(F)cc1)C(=O)NCC1CCCN1S(=O)(=O)c1cccs1 (stereo not given)	?	13.1µM*	-29.4	2.4%	-4.4%	?
Cc1cccc(C(=O)Nc2ccc3nc(SCCOc4ccccc4)sc3c2)c1	.	.	-11.4	.	-4.8%	.
CCCCC1=CC2=C(c3ccco3)C(=O)C(C)(OC(=O)c3ccc(OC)cc3)C(=O)C2=CN1CCCCO (stereo not given)	?	?	-2.5	1.1%	?	-31.1%
COc1ccccc1CN1C(=O)C(C)ON=C1c1ccccc1F (stereo not given)	.	.	-80.4*	.	.	.
SMILES	Pf growth 96h	Pf growth 48h	HCMV antiviral	SARS PLP yeast	Sm TGR block	HCV inhibitor
COc1cc2c(cc1NC(=O)CSc1nccn1C)oc1ccccc12	20.7%	83.4%	-5.9	-37.2%	-4.4%	2.82µM*
CCCCN(CC)CCCn1cnc2c([nH]c3ccc(Cl)cc32)c1=O	.	.	-4.3	.	-1.0%	.
Cc1cccc2nc(-c3ccccc3)nc(N[C@@H](CO)c3ccccc3)c12	13.1µM*	13.1µM*	5.0	-80.6%	3.8%	?
CCCn1c2ccccc2c2cnn(CC(=O)N(CCCOC)Cc3ccco3)c(=O)c21	.	.	-7.2	.	-20.6%	.
Nc1c(CO)nnn1-c1ccccc1	-22.9%	1.0%	-19.7	17.7%	5.9%	26.7%
O=C(Cn1cc(C(F)(F)F)ccc1=O)NC1CCCC1	-2.7%	-4.4%	-10.4	-2.0%	-22.2%	-11.6%
COC(=O)c1cc(-c2ccc(C)o2)nc2ccccc12	24.5%	19.0%	-2.6	-42.9%	?	?
COc1ccc(Br)cc1CN1CCCC(C(=O)N2CCCCCC2)C1 (stereo not given)	?	?	-14.1	?	28.9%	3.16µM*
O=C(NCc1cccnc1)Nc1ccc2c(c1)OCO2	?	61.7%	-26.0	-0.7%	6.7%	11.4%
Cc1cc(-c2ccco2)n(CC(=O)NCc2ccco2)n1	?	.	-24.1	-1.1%	39.8µM*	-1.4%
c1cc2c3c(cccc3c1)NC(c1ccc3c(c1)OCO3)N2	?	.	78.3	-1.3%	17.8µM*	-2.3%
COc1ccc(CCC(C)NCc2cccc(Br)c2)cc1 (stereo not given)	8.28µM*	-7.0%	-3.9	1.8%	4.3%	6.1%
O=C(CCn1cnnn1)Nc1ccccc1F	4.65µM*	12.6%	1.4	0.5%	0.0%	11.2%
Cc1ccc2c(CC(=O)N(Cc3ccc(Cl)cc3)Cc3ccco3)coc2c1	.	.	118.7	.	?	.
Cc1nn(-c2ccccc2)c2nc(-c3ccco3)cc(C(=O)O)c12	18.3%	?	-28.8	-2.0%	?	6.4%
Cc1ccc(C(=O)NCC2CCCN2S(=O)(=O)c2cccs2)cc1C (stereo not given)	?	?	-17.6	0.7%	-1.2%	3.6%
CCC12CN3CC(C)(CN(C1)C3c1ccc(O)cc1O)C2=O (stereo not given)	.	.	5.8	.	-0.1%	.
CCCc1nnc(NC(=O)CCC(=O)N2CCN(CCOc3ccc(C)cc3)CC2)s1	?	10.4µM*	?	1.9%	-13.9%	?
CCn1c(C(=O)NC2CCC(C)CC2)cc2sccc21 (stereo not given)	-18.0%	113.3%	-9.9	-3.1%	6.9%	?

Assay outcomes as filed in PubChem.
